Experimental data: PubChem BioAssay AID1259339 (Broad Institute, 2017)
Values without a mark were called inactive. Active and inactive are the calls of the source.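 The calls were made as follows: active = fitted AC50 no higher than ten times the top tested dose (cut at about 90 µM in these data); inconclusive = flat curve with 30 to 70% signal loss, or bad fit; inactive = AC50 beyond ten times the top dose.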

Assay: AlphaLISA signal interference compounds, dose response, artefact control, biochemical, TruHit kit (AID 1259339)
Conditions: TruHit alphaLISA kit signal interference counterscreen; series mostly up to 80 µM

Structure (SMILES) | AC50
O=C(O)Cc1c[nH]c2cccc(O)c12 | 11.3 µM (active)
O=S(=O)(Nc1nccs1)c1ccc(-n2cccc2)cc1 | 18.8 µM (active)
COc1ccc(-c2nnc(-c3nc(Nc4ccc(NC(C)=O)cc4)c4ccccc4n3)o2)cc1 | > 160 µM
Cc1ccc(N2NC(c3ccc(Br)cc3)=CCC2=O)cc1 | 66.7 µM (active)
O=C(COC(=O)c1ccc(F)cc1F)Nc1ncccn1 | inactive
O=C(Nc1nc(-c2ccco2)c(-c2ccco2)s1)c1ccco1 | 0.98 µM (active)
O=C(Cc1ccc(S(=O)(=O)N2CCOCC2)s1)Nc1nc2c(s1)CCCC2 | 29.2 µM (active)
O=C(O)CCc1ccc(-c2cccs2)n1NC(=O)c1ccco1 | > 160 µM
COc1ccc(S(=O)(=O)c2ccccc2)cc1NS(=O)(=O)c1cccc(C(=O)O)c1 | inactive
NC(=O)C1(N2CCCCC2)CCN(c2ncc(NC(=O)c3cccc(Cl)c3)cc2C(=O)O)CC1 | > 160 µM
C[C@H](CO)N1C[C@H](C)[C@@H](CN(C)CC2CCCCC2)OCCCC[C@H](C)Oc2ccc(NS(=O)(=O)c3ccc(F)cc3)cc2C1=O | inactive
NC(=O)C1(N2CCCCC2)CCN(c2ncc(NC(=O)c3cccs3)cc2C(=O)O)CC1 | inactive
NC(=O)C1(N2CCCCC2)CCN(c2ccc(NC(=O)c3cccc(Cl)c3)cc2C(=O)O)CC1 | inactive
COc1ccc(-n2c(C)c3c(OC)cccc(=O)c3c2C)cc1 | 22.1 µM (active)
O=C(NCCc1ccco1)c1ccc(OCc2cn3ccccc3n2)cc1 | inactive
Cc1ccc(-c2cc(C(=O)NCc3ccco3)c3ccccc3n2)o1 | 64.5 µM (active)
O=C(Nc1nnc(-c2ccco2)s1)c1ccccc1 | inactive
O=C(Nc1nc(-c2ccccn2)cs1)c1cccc(-n2cnnn2)c1 | inactive

Structure (SMILES) | AC50
Cc1ccccc1C(=O)Nc1cnc(N2CCC(C(N)=O)(N3CCCCC3)CC2)c(C(=O)O)c1 | inactive
CCN1CCN(C(=O)c2cc(-c3ccco3)nc3ccccc23)CC1 | > 160 µM
O=C(COC(=O)c1cc(-c2cccs2)nc2ccccc12)NCc1ccco1 | 40.2 µM (active)
O=C(Nc1ccc2oc(-c3ccncc3)nc2c1)c1ccc2c(c1)OCCO2 | inactive
O=C(COC(=O)CCC(=O)c1cccs1)NCc1ccco1 | inactive
COc1ccc(-c2nc(C)c(C(C)=O)n2O)cc1OC | inactive
Cc1ccc(-c2nn(-c3ccccc3)cc2CN(Cc2ccccc2)C(=O)CCC(=O)O)o1 | 53.7 µM (active)
OCc1ccc(O)c2ncccc12 | > 160 µM
Cc1ccc(Nc2nc(C(=O)Nc3ccc(Cl)cc3)nc3ccccc23)cc1 | inactive
COc1ccc(S(=O)(=O)N2CCOCC2)cc1NC(=O)c1cccc(-n2cccc2)c1 | 36.1 µM (active)
Cc1cccc(Nc2nc(C(=O)Nc3cc(F)ccc3F)nc3ccccc23)c1 | inactive
O=C(NCCCN1CCOCC1)c1cc(-c2ccco2)nc2ccccc12 | 27.5 µM (active)
Cc1ccc(N2C(=O)c3ccccc3C2C(=O)c2ccc(O)cc2O)cc1 (stereo unspecified) | inactive
N#CNc1nc(O)cc(=O)[nH]1 | inactive
Cc1ccc(C(=O)Nc2cnc(N3CCC(C(N)=O)(N4CCCCC4)CC3)c(C(=O)O)c2)cc1 | inactive
CCn1ccnc1C1CCN(C(=O)CCn2c(C)nc3ccccc32)CC1 | inactive
C(=C\c1ccco1)/c1nc2ccccc2[nH]1 | 22.5 µM (active)
O=C(O)c1ccccc1/C=N/NC(=O)c1cc(-c2ccco2)nc2ccccc12 | 36 µM (active)
